Screening data (PubChem BioAssay)
CHRM1 PAM – human M1 muscarinic receptor positive allosteric modulators, primary screen, CHO-K1 cells, Fluo-8 calcium fluorescence, 1536-well; activation, % at 3 µM; CHO-K1 hM1, ACh EC20; 0% = ACh EC20, 100% = maximal ACh; 360,000 tested, 0.088% active; Muscarinic acetylcholine receptor M1 (Homo sapiens), P11229; in the data active = activation above about 19%, passing the limit was not always enough
Target sequence (P11229 whole entry, looked up): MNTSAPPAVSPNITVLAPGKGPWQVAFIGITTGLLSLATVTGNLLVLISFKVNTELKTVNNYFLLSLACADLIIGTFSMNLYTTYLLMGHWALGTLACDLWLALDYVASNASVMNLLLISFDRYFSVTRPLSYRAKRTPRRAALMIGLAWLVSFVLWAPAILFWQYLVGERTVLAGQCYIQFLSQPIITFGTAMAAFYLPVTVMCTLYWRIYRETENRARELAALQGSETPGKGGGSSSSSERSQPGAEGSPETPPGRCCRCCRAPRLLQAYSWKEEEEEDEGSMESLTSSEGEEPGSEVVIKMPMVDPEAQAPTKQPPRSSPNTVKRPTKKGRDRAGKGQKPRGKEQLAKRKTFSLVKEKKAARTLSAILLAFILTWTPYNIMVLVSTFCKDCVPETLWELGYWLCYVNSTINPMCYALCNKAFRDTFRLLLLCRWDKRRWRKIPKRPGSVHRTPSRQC
CHO-K1 Ca PAM – nonselective calcium activators in parental CHO-K1 cells, primary screen, counter-screen for M1 PAM project, cell-based, Fluo-8 calcium fluorescence, full deck, 1536-well; ATP EC20; 0% at ATP EC20, 100% at ATP max; activation, % at 3 µM; 360,000 tested, 0.02% active; AID 602247, 2012;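 active = activation above the run cutoff, the mean activation of all test compounds plus 3 SD, cut at about 40% in these data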;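 also: peak over basal fluorescence ratio in a 140 s read after ATP addition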
CHO-K1 Ca antag – nonselective inhibitor or artifact in parental CHO-K1 cells | ATP-induced calcium, Fluo-8 fluorescence | inhibition, % at 3 µM | 360,000 tested, 0.6% active | AID 602250;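 active = inhibition above a per-plate cutoff, the plate's mean sample inhibition plus 3 SD, cut at about 24% in these data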;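 also: 0% = DMSO plus EC80 ATP and 100% = DMSO alone without ATP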
CHRM1 antagonist – human M1 muscarinic receptor antagonists, primary screen, CHO-K1 cells, Fluo-8 calcium fluorescence, 1536-well. inhibition, % at 3 µM. CHO-K1 hM1, ACh EC80 antagonist. 360,000 tested, 1.3% active. AID 588852, 2011;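 active = percent inhibition above its own plate's cutoff, namely the mean of that plate's compound wells plus 3 SD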;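 also: peak over basal fluorescence ratio during 140 s after agonist addition; 0% = ACh EC80 plus DMSO and 100% = DMSO alone without agonist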
CHRM1 agonist – human M1 muscarinic receptor agonists, primary screen, Fluo-8 calcium fluorescence, CHO-K1 cells, HTS; activation, % at 3 µM; Muscarinic acetylcholine receptor M1 (Homo sapiens), P11229; 360,000 tested, 0.33% active; CHO-K1 hM1, agonist mode; 0% DMSO, 100% acetylcholine EC100;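 active = activation above the run's mean compound activation plus 3 SD, cut at about 16% in these data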;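 also: peak over basal fluorescence ratio within a 140 s kinetic read after compound addition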
M1 ag parental – counter-screen for M1 agonists: effect in parental CHO-K1 cells; Fluo-8 calcium fluorescence; scaled to maximal ATP response, vehicle zero; activation, % at 3 µM; 360,000 tested, 0.48% active; in the data active = activation above about 15%;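 also: untransfected CHO-K1 host cells lacking M1 receptor as counterscreen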
Starred values were filed as active, the others as inactive. Compounds with a hit are over-represented: about 2.3% of the library has one in this group of screens.

SMILES | CHRM1 PAM | CHO-K1 Ca PAM | CHO-K1 Ca antag | CHRM1 antagonist | CHRM1 agonist | M1 ag parental
O=C(NCCc1ccc(Cl)cc1)C1CCCN(c2ncnc3c2nc2n3CCCCC2)C1 (stereo not given) | 0 | 7 | -14 | -1 | -5 | 1
Cc1nc(NC(=O)c2ccccc2)sc1-c1cc(C(=O)O)nn1Cc1ccccc1 | 8 | 12 | -7 | -11 | -10 | 1
COc1ccc(-c2oc(=O)c3cc(OC)c(OC)cc3c2C#C[C@]2(O)CC[C@H]3[C@@H]4CCc5cc(OC)ccc5[C@H]4CC[C@@]32C)cc1 | 7 | 5 | -17 | -6 | -1 | 1
O=C1C(Cl)=C(N2CCCCCC2)C(=O)N1c1ccc(Br)cc1 | -6 | -1 | -10 | 1 | -9 | 0
CCn1c(-c2ccc(-c3ccccc3)cc2)c[nH]c1=S | -20 | -6 | 13 | 48* | -6 | 0
O=C(Nc1ccccc1)Nc1cccc(Cl)c1 | -14 | 5 | 8 | 27 | -2 | 15
CN(C)c1ccc(C=Cc2nccc3ccccc23)cc1 | -36 | -3 | 25* | 41* | 27* | 20*
CCN(CC)CCCOC(=O)C(c1ccccc1)c1ccccc1 | -34 | -1 | 5 | 101* | -14 | 1
CCCNC(=O)c1cc(C2CCCCN2C(=O)OCCF)on1 (stereo not given) | 10 | 18 | -10 | -12 | -8 | 1
C#CC(=O)CC1(CN(Cc2ccccc2)C(=O)OC(C)(C)C)CCCCC1 | -33 | -12 | -3 | 34* | -14 | 0
OC(COCc1ccco1)CN1CCN(C(c2ccccc2)c2ccccc2)CC1 (stereo not given) | -21 | 10 | -9 | 67* | -5 | 0
CN(C)c1ccc(CNC(=O)c2ccc(CNc3c(N4CCCCC4)c(=O)c3=O)cc2)cc1 | 27* | 10 | 2 | -12 | -7 | 0
Cc1ccc(CNC(=O)c2ccc(Cl)cc2[N+](=O)[O-])cc1 | -10 | -8 | 26* | 13 | -4 | 0
CCN(CC)c1ccc(/C=N/n2c(-c3ccccc3Br)n[nH]c2=S)cc1 | -26 | -22 | 16 | 81* | -7 | 3
O=C1N/C(=C/c2cccn2-c2ccccc2)C(=O)N1Cc1ccc(F)cc1 | -1 | 20 | -11 | 1 | -6 | 0
OC(c1ccccn1)C1CCN(Cc2nc(C(c3ccccc3)c3ccccc3)no2)CC1 (stereo not given) | 4 | 13 | -5 | -8 | -12 | 1
CCc1ccc(Nc2n[n+](-c3ccccc3)c(-c3c(Cl)cccc3Cl)s2)cc1 | -26 | -3 | 8 | 49* | 19* | 21*
CCN=C1SC(C(=O)Nc2cccc(Cl)c2)CC(=O)N1CC (stereo not given) | -9 | 7 | 5 | 38* | 0 | 7
C=CCn1c(C(C)C)nc2ccccc21 | 2 | 5 | 5 | 2 | -2 | 18*
CC(C)OC(=O)N(C)C[C@@H]1OCc2cnnn2CCCC(=O)N([C@H](C)CO)C[C@@H]1C | 6 | 21 | -6 | -7 | -4 | 1
COc1ccc2cc(C(C)C(=O)N3CCC(C(N)=O)CC3)ccc2c1 (stereo not given) | 17 | 8 | -12 | -18 | -8 | 0
S=C1N(c2ccccc2)C(c2ccc(Br)cc2)N2CCCN12 (stereo not given) | -28 | 14 | -5 | 100* | -7 | 1
Cc1cccc(C)c1OCC(=O)Nc1nnc(C2CCCO2)s1 (stereo not given) | 9 | -10 | 12 | -10 | -6 | 0
O=C(N/C(=C/c1ccc(Br)cc1)C(=O)N1CCCCC1)c1ccccc1F | -3 | -19 | 4 | 17 | -2 | 0
CCC1(c2ccc(F)cc2)NC(=O)N(CC(=O)Nc2ccc(N3CCCCC3)cc2)C1=O (stereo not given) | 5 | 11 | 7 | 3 | 17* | 10
SMILES | CHRM1 PAM | CHO-K1 Ca PAM | CHO-K1 Ca antag | CHRM1 antagonist | CHRM1 agonist | M1 ag parental
Cc1ccc(-n2nnnc2CNC(=O)c2ccc3c(c2)OCO3)cc1C | -24 | -7 | -6 | 63* | -7 | 0
CC(C)NS(=O)(=O)c1ccc(CCC(=O)N2CCCC2)cc1 | 8 | -16 | 24* | 1 | -3 | -1
COc1cc(OC)c(OC)cc1CNC(=O)c1cccc(S(=O)(=O)N2CCc3ccccc3C2)c1 | -15 | -19 | 5 | 36* | 1 | 12
COCC(=O)Nc1ccc2c(c1)[C@@H]1C[C@H](CC(=O)OC)O[C@@H](CO)[C@@H]1O2 | -10 | -12 | 24* | 19 | -2 | 0
CCc1nc2c(OCc3cc(Cl)cc(Cl)c3)cccn2c1N(C)C(=O)c1ccc(C)cc1 | -2 | 11 | -4 | -14 | -7 | 1
Clc1ccc(-c2ccc(-c3nn4c(-c5ccco5)nnc4s3)o2)cc1 | 8 | 9 | -30 | -2 | -2 | 0
Cn1c(CCN2CCN(c3ccccn3)CC2)nc2cc(NC(=O)COc3ccc(Cl)cc3)ccc21 | -24 | 1 | 5 | 95* | 1 | 14
O=C(CCCn1cncn1)N1CCCC(N2CCN(c3ccccc3F)CC2)C1 (stereo not given) | 12 | 14 | -8 | -8 | -7 | 1
CCOC(=O)[C@@H]1[C@H]2COc3cc(OC)ccc3[C@H]2N2C(=O)N(c3ccc(C(F)(F)F)cc3)C(=O)[C@]12C | -21 | -20 | 33* | 41* | 4 | 8
COCCn1cnnc1SCC(=O)Nc1cccc(S(=O)(=O)N(C)c2ccccc2)c1 | 9 | 2 | 11 | -2 | -7 | 14
O=C(CCc1ccccc1)N=C1SC2CS(=O)(=O)CC2N1Cc1ccccc1 (stereo not given) | 18 | 4 | -4 | -2 | 8 | 1
COCCOc1ccc(C(F)(F)F)cc1NC(=O)COC(=O)c1cc([N+](=O)[O-])ccc1N1CCOCC1 | -1 | -2 | -2 | -7 | -5 | 2
O=C1NC(NS(=O)(=O)c2ccccc2)(C(F)(F)F)C(=O)N1c1cccc(Cl)c1 (stereo not given) | 5 | 5 | -7 | -9 | -1 | 0
C[C@H](CO)N1C[C@H](C)[C@H](CN(C)C(=O)Nc2cccc(C(F)(F)F)c2)OCc2cnnn2CCCC1=O | -3 | 2 | 2 | 2 | -4 | 0
OCC1(Cc2ccc(Cl)cc2)CCN(Cc2ccccc2F)CC1 | -11 | -1 | 0 | 9 | -8 | 2
